SARS PLP yeast: SARS-CoV PLP inhibition in yeast; actives 0.19% (n = 330,000); S. cerevisiae expressing SARS-CoV PLpro, growth rescue; Potency, µM (titrated, usually from 32.9 µM), inactives show at the highest dose activity, positive = growth rescue, usual class: activators; AID 485353; calls by dose curve; further: 0% is about no effect; nearly all actives have a fitted effect of over 55% in size
HCV inhibitor: HCV inhibition; Huh7.5.1 HCVcc-Cre infection, luciferase reporter, 44 h; Potency, µM (series often up to 41.8 µM), for inactives: at the top dose activity change, negative = inhibition, actives largely listed as inhibitors; actives 3.4% (n = 340,000); further: on the % scale 0 is the no-effect control and ±100 the full control effect
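Luciferase read-out (15 sec integration) after a 15 min room-temperature substrate step quantifies HCVcc-Cre infection. Cells, 1,000 per well, had compound added 4 h post-plating, then virus at ~0.5 moi, and were cultured 44 h.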
NS1 inh: inhibitors of influenza NS1 protein function; actives 0.4% (n = 270,000); Potency, µM (series often up to 46.1 µM), inactives show top-dose activity, positive = more growth; calls by dose curve; further: actives are rising curves; nearly all actives have a fitted effect of over 50% in size
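A cell-based growth assay was used: compounds that relieve NS1-induced slow growth of budding yeast raise OD600. Assay medium was yeast nitrogen base with ammonium sulphate and -URA supplement, pH 6.0, with 2% galactose.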
Pf growth 96h: P. falciparum growth inhibition at 96 hour, primary screen for plastid delayed-death inhibitors; P. falciparum luciferase reporter growth, 96 h; Potency, µM (doses to about 28.7 µM), inactives show at the highest dose activity change, negative = inhibition, most hits filed as inhibitors; actives 6.9% (n = 320,000); AID 504834; further: on the % scale 0 is the no-effect control and ±100 the full control effect
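Plates of compound plus infected erythrocytes (2% hematocrit, 0.05% parasitemia final) incubate 96 hours, 37 C, 5% CO2. Detection reagent added; reduced luminescence from the parasites' luciferase reporter flags inhibition.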
Pf growth 48h: inhibits P. falciparum growth in the first generation, 48 h; Potency, µM (series often up to 28.7 µM), for inactives: top-dose activity change, negative = inhibition, actives largely listed as inhibitors; P. falciparum luciferase growth in erythrocytes, 48 h; actives 5.9% (n = 310,000); further: on the % scale 0 is the no-effect control and ±100 the full control effect
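Luciferase-expressing P. falciparum in infected erythrocytes (2% hematocrit, 0.1% parasitemia final) in RPMI 1640/0.5% Albumax were exposed to compound for 48 hours at 37 C, 5% CO2; growth read as luminescence.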
AMA1 RON2 block: disrupts binding of P. falciparum AMA1 to RON2. Potency, µM (titrated, usually from 58.2 µM), inactives show at the top dose activity change, negative = inhibition, hits mostly inhibitors. AID 720542. AlphaScreen AMA1-biotinylated RON2 peptide binding. actives 0.2% (n = 360,000);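 further: 0% = vehicle wells and -100% = peptide control; nearly all actives have a fitted effect of over 45% in size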
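AMA1 (3D7) with his tag at 25 nM final met compounds first, then biotinylated RON2 peptide at 25 nM; detection used donor plus acceptor beads, 10 µg/mL apiece, read by AlphaScreen after 30 min at room temperature.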
The depositor's hits bear a star; ? = inconclusive; . = no result shown; [ ] = remark or other dose. Rows were chosen to be rich in hits. Some 12% of all compounds tested hit in one or more screens of this group. Unless noted, the call rests on the fitted dose curve; in most records, active means well fitted curve in the direction sought with a large enough effect; inconclusive means small, poorly fitted or top-dose-only effect, or another doubt; inactive means no such curve, though single readings can be large; an effect the other way counts as inactive or inconclusive. Potency means the concentration at half of the fitted maximal effect.

SMILES | SARS PLP yeast | HCV inhibitor | NS1 inh | Pf growth 96h | Pf growth 48h | AMA1 RON2 block
CCOC(=O)c1c(C)n(C)c2ccc(OC)c(NC(=O)CN3CCN(C4CCCCC4)CC3)c12 | 9.3% | 0.4% | 9.3% | . | ? | 1.0%
N=C(N)SCc1ccc(Cl)c2ccccc12 (tested in a mixture with another compound) | . | . | -46.7% | . | . | .
O=C1[C@H]2[C@@H](c3ccc(F)cc3)N3C(=O)N(c4cccc(Br)c4)C(=O)[C@@]3(Cc3ccc(Cl)cc3)[C@H]2C(=O)N1C1CCCCC1 | 1.7% | 6.4% | 26.4% | 3.29µM* | 2.94µM* | 21.4%
CC(C)Oc1ccc(CC2CC(=O)NC2=O)cc1 (configuration not stated) | 2.3% | 17.0% | 2.4% | 10.4µM* | 39.6% | 15.7%
Cc1cc(=O)[nH]c(-n2[nH]c3c(c2=O)CCCC3)n1 | -6.8% | 7.2% | -4.8% | ? | 4.15µM* | -6.2%
Cc1ccc(N=C2NC(=O)/C(=C/c3cccn3C)S2)cc1C | -0.3% | -25.4% | 7.3% | 13.1µM* | ? | 4.8%
CN1CCSc2ccc(C(=O)Nc3ccc(Cl)cc3)cc21 | -2.4% | -25.7% | -1.8% | 136.8% | 137.4% | -0.8%
CCc1nnc(N/N=C/c2ccccc2F)n1N | -1.7% | -2.4% | . | -21.8% | 28.2% | 6.8%
CSc1nnc2c3c4c(sc3c(=O)n(-c3ccccc3)n12)CC(C)(C)OC4 | 10.0% | 15.4% | -1.7% | . | 0.738µM* | 19.2%
O=C(CC12CC3CC(CC(C3)C1)C2)N/N=C\c1ccc[nH]1 | 0.2% | 0.8% | . | ? | -14.5% | 9.7%
NS(=O)(=O)c1ccc(N2C(=O)CCCC2=O)cc1 | . | . | . | . | . | -7.3%
Cn1c(-c2ccccc2)cc2ccccc21 | -2.0% | 17.7% | 1.8% | 23.6% | 21.6% | 0.0%
NC(=O)N[C@@H](Cc1c[nH]c2ccccc12)C(=O)OCC(=O)N1CCCCC1 | -0.5% | 1.5% | . | 68.2% | 11.7µM* | -9.3%
CC(=O)N1CCOc2cc(S(=O)(=O)Nc3c(C)cccc3C(C)C)c(Cl)cc21 | -3.8% | . | . | 5.22µM* | 8.28µM* | .
CCOC(=O)C1(CCc2ccccc2)CCN(Cc2ccc(O)cc2)CC1 | -0.1% | ? | -3.3% | 4.5% | ? | 7.5%
O=c1cc(O)c2c(=O)n(-c3ccccc3)c3ccccc3c2o1 | 9.2% | -1.3% | ? | 11.7µM* | 33.5% | 0.8%
CCCCC(c1nnnn1CC1CCCO1)N1CCN(c2cccc(C)c2C)CC1 (configuration not stated) | -1.3% | 7.8% | -63.4% | . | 13.1µM* | -3.2%
C/C(=N\N1CCCCCC1)c1c(O)n(-c2ccc(Cl)cc2)c(=O)[nH]c1=O | -0.3% | 1.9% | -1.2% | 3.2% | ? | -0.7%
Clc1cccc(-c2nc(NCc3cccnc3)c3ccccc3n2)c1 | -31.3% | 2.82µM* | -51.5% | ? | ? | -2.5%
CC(C)Oc1ccc(C2CCC(=O)NC2=O)cc1 (configuration not stated) | -11.7% | -0.7% | 1.3% | 12.1% | 17.1% | 8.2%
Cc1nn(C)cc1C(=O)Nc1c(C)nn(Cc2ccccc2Cl)c1C | 2.9% | 7.1% | -2.1% | ? | -11.9% | 3.3%
CN(Cc1ccccc1)S(=O)(=O)c1ccc(NC(=S)NC(=O)C2CCCCC2)cc1 | 9.5% | 10µM* | -12.9% | 47.0% | ? | 27.3%
COc1cccc(-c2ccc(NC(=O)C3CCCN(Cc4cnc(C)n4C)C3)cc2)c1 (configuration not stated) | 1.9% | ? | -5.2% | -8.3% | ? | 7.5%

Source: PubChem BioAssay (National Center for Advancing Translational Sciences (NCATS))
